SNCA expr inhib = reduces expression of the alpha-synuclein gene | HEK-293 SNCA-luciferase knock-in, luminescence, 24 h | 140,000 compounds, 0.17% hits | Potency, µM (titrated, usually from 57.2 µM), for inactives: at the top dose activity change, negative = inhibition, usual class: inhibitors;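 further: potency means the concentration at half of the fitted maximal effect; plate controls were DMSO cells for no effect and cell-free wells for full effect; nearly all actives have a fitted effect of over 45% in size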
IP6K1 inhibitor = blocks human inositol hexakisphosphate kinase 1. IP6K1 kinase, ADP-Glo luminescence, 2 h; stronger effect = lower value. activity change, % (series mostly up to about 58 µM). 140,000 compounds, 0.81% hits; in the data active means activity change below about -25%; further: on the % scale 0 is the no-effect control and ±100 the full control effect
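ADP-Glo luminescence measures ADP made by human IP6K1 during a 2 h RT reaction with ATP/IP6 (mix at 1.3 mM/130 uM); top library doses 57.5 and 19.1 uM final.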
KDM5B inhibitor = KDM5B demethylase inhibition. Q9UGL1. KDM5B demethylase, FDH-coupled NADH fluorescence (FDH is formaldehyde dehydrogenase). Potency, µM (series often up to 57.7 µM), hits mostly inhibitors. 220,000 compounds, 2.6% hits; further: potency means the concentration at half of the fitted maximal effect; 0% is about no effect; nearly all actives have a fitted effect of over 70% in size
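Compound dilutions met 200 nM (final) KDM5BΔAP for 10 min at room temperature before substrate addition. The substrate mix held 12.5 µM H3K4me3 with cofactors 25 µM α-ketoglutarate and 50 µM Fe²⁺. NADH signal gain over 30 min defined activity.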
HEK293 viab = cell viability loss counter-screen | HEK-293-SNCA-luc viability, GF-AFC fluorescence, 24 h | Potency, µM (series often up to 57.1 µM), for the others: at the highest dose activity change, negative = cytotoxicity, most hits filed as cytotoxic | 150,000 compounds, 0.12% hits | AID 1671193;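 further: potency means the concentration at half of the fitted maximal effect; 0% = DMSO-treated cells and -100% = medium-only wells without cells; nearly all actives have a fitted effect of over 30% in size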
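HEK-293-SNCA-luc cells (1500/well) plated 24 h, then exposed 24 h to a dilution series; GF-AFC added 30 min at 37C, fluorescence 405/540 nm; normalised to medium-only and DMSO wells, Hill fit.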
Numbers without * were called inactive; [ ] = dose if it differs, or a comment. Hits are enriched below; roughly 2.8% of the tested compounds scored in any of these assays. Unless noted, the call rests on the fitted dose curve; in most records, active means well fitted curve in the direction sought with a large enough effect; inconclusive means small, poorly fitted or top-dose-only effect, or another doubt; inactive means no such curve, though single readings can be large; an effect the other way counts as inactive or inconclusive.

For COc1ccc(CC(=O)N[C@@H]2CN(c3ccccn3)C[C@H]2CN(C)C)cc1 the results were SNCA expr inhib 0%, IP6K1 inhibitor 0, KDM5B inhibitor 28µM* and HEK293 viab 3%.
`CC(Sc1ccccn1)C(=O)NC(C)c1ccc(F)cc1` (configuration not stated) gave KDM5B inhibitor inactive.
`COc1ccc(N2CC3CCC(C2)N3Cc2cccc(-c3ccc(F)cc3F)c2)cc1` gave SNCA expr inhib 97%, IP6K1 inhibitor 6, KDM5B inhibitor 79µM* and HEK293 viab 9%.
For CN(C)c1ccc(C(=O)N[C@H]2C[C@@H](c3nc(-c4ccc5ccccc5c4)no3)N(C)C2)cc1 the results were SNCA expr inhib 25%, IP6K1 inhibitor 9, KDM5B inhibitor 35µM* and HEK293 viab -11%.
For COc1ccc(NC(=O)C2(C)CN(C)Cc3ccc(NCc4ccccc4)nc32)cc1 (configuration not stated) the results were SNCA expr inhib 3%[87.6 µM], IP6K1 inhibitor 5, KDM5B inhibitor 32µM* and HEK293 viab -3%[87.6 µM].
`CC(Oc1ccccc1Cl)C(=O)N1CCN(CCc2ccccn2)CC1` (configuration not stated) gave SNCA expr inhib 12%, IP6K1 inhibitor -6, KDM5B inhibitor inactive and HEK293 viab 6%.
For CCc1noc(-c2nc(-c3ccccc3F)no2)n1 the results were SNCA expr inhib 43%, IP6K1 inhibitor -20, KDM5B inhibitor inactive and HEK293 viab 2%.
For Cc1nc2ncccn2c1C(=O)N1CCn2nc(CO)cc2C1 the results were SNCA expr inhib 15%, IP6K1 inhibitor -11, KDM5B inhibitor 32µM* and HEK293 viab 3%.
`Cc1cc(C)n2nc(C)c(C(=O)N3CCCC(c4cccc(C(=O)O)c4)C3)c2n1` (configuration not stated) gave SNCA expr inhib -13%, IP6K1 inhibitor -9, KDM5B inhibitor 32µM* and HEK293 viab -4%.
`CC(C)CN(C(=O)CC1COc2ccc(C(=O)N(C)C)cc2N1C)C1CC1` (configuration not stated) gave SNCA expr inhib -10%, IP6K1 inhibitor 5, KDM5B inhibitor inactive and HEK293 viab 9%.
CCCNC(=O)c1cc2c(=O)[nH]c(-c3ccccc3)cn2n1 was read as SNCA expr inhib -13%, IP6K1 inhibitor 9, KDM5B inhibitor 25µM* and HEK293 viab 2%.
For Cc1ccccc1-c1cc2c(ccn2C)c(C(=O)NCCc2cnc[nH]2)n1 the results were SNCA expr inhib 30%[87.6 µM], IP6K1 inhibitor 9, KDM5B inhibitor 40µM* and HEK293 viab -17%[87.6 µM].
`O=C(NCc1nnc2cc(-c3nc(C4CC4)no3)ccn12)c1ccoc1` gave SNCA expr inhib -14%, IP6K1 inhibitor 0, KDM5B inhibitor 32µM* and HEK293 viab inconclusive.
Screening O=C(O)CC1(O)C(=O)Nc2cc(Br)ccc21 (configuration not stated) returned KDM5B inhibitor inactive.
Screening COc1ccc(Nc2ncc(-c3ccccc3OC)c3c2OCC3)cn1 returned SNCA expr inhib 156%[87.6 µM], IP6K1 inhibitor -10, KDM5B inhibitor 35µM* and HEK293 viab -14%[87.6 µM].
O=C(NC1CC1)c1cc2c(=O)[nH]c(-c3ccccc3)cn2n1 was read as SNCA expr inhib inconclusive, IP6K1 inhibitor -3, KDM5B inhibitor 28µM* and HEK293 viab -4%.
CCOc1nccnc1NC1CCN(C(=O)c2ccc(C)s2)CC1 was read as SNCA expr inhib -11%, IP6K1 inhibitor -8, KDM5B inhibitor 28µM* and HEK293 viab 4%.
CCOc1ccc(S(=O)(=O)N(CC)CC)cc1NC(=O)C1CCN(c2ccc(C#N)cn2)CC1 was read as KDM5B inhibitor inactive.
`COc1ccccc1C(=O)N1CCC(N2C(=O)c3c(c(C)nn3-c3ccccc3)C2C2CC2)C1` (configuration not stated) gave IP6K1 inhibitor -6.
`Cc1nc(-c2ccccc2)n(Cc2nc(-c3ccc(OC(C)C)cc3)oc2C)c(=O)c1CCO` gave SNCA expr inhib -5%, IP6K1 inhibitor -2, KDM5B inhibitor inconclusive and HEK293 viab -2%.
Screening CCCn1cc(-c2ccnc(NC3CCN(Cc4ccccn4)CC3)n2)c(C)n1 returned SNCA expr inhib inconclusive, IP6K1 inhibitor 9, KDM5B inhibitor 28µM* and HEK293 viab -29%.
O=C(Nc1ccc([C@H]2OCC(=O)N(Cc3ccncc3)[C@@H]2CO)cc1)c1ccc(C(F)(F)F)cc1 was read as SNCA expr inhib 11%, IP6K1 inhibitor 23, KDM5B inhibitor inactive and HEK293 viab -5%.
For COC(=O)CNC(=O)c1nc(-c2ccccc2)c2ccccn12 the results were SNCA expr inhib -7%[87.6 µM], IP6K1 inhibitor 16, KDM5B inhibitor inactive and HEK293 viab 4%[87.6 µM].

Bioassay records from PubChem.
